The list is not random: actives were taken first. Their share in the collection is about 4.1%.
NALP1 inh = NALP1 inhibition; hit rate 0.61% among 280,000; S. cerevisiae NALP1/ASC/caspase-1 growth, X-gal OD620, 72 h; inhibition, % at 10 µM; in the data active means inhibition mostly above about 24%, no sharp cut-off; inactive means mostly below about 32%
NLRP3 yeast inh = blocks the NALP3 inflammasome reconstituted in yeast; Yeast reconstituted NLRP3/ASC/caspase-1, beta-gal luminescence, 24 h; inhibition, % at 10 µM; hit rate 0.39% among 330,000;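 active means inhibition of 50% or more; inactive means inhibition below 50%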;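 further: plate controls were induced DMSO wells for no effect and uninduced yeast grown without galactose for full effect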
tim23-1 inh = inhibits growth of tim23-1 mutant yeast; AID 463212; hit rate 1.3% among 330,000; inhibition, % at 20 µM; S. cerevisiae tim23-1 growth, BacTiter-Glo luminescence, 24 h;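 active means growth inhibition of the mutant yeast at or above 50%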;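 further: temperature-sensitive mutant grown at 25 °C; plate controls were DMSO-treated mutant yeast for no effect and medium wells lacking yeast for full effect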
tim10-1 inh = inhibits growth of tim10-1 mutant yeast. S. cerevisiae tim10-1 ts strain growth, BacTiter-Glo, 24 h. inhibition, % at 20 µM. hit rate 2.2% among 330,000. AID 463190;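 active means inhibition of at least 40%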;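 further: mutant grown at 25 °C; 0% = DMSO wells with yeast and 100% = wells holding no yeast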
TIM10 inh = TIM10 yeast growth inhibition; S. cerevisiae TIM10 strain growth, BacTiter-Glo luminescence, 24 h; inhibition, % at 10 µM; hit rate 1.4% among 330,000; AID 463195;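 active means inhibition of 40% or more at the single tested concentration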;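 further: wild-type TIM10 isogenic control strain grown at permissive 25 °C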
tim23-1 conf = confirmation of tim23-1 mutant yeast growth inhibitors; shares compounds with tim23-1 inh; S. cerevisiae tim23-1 growth, BacTiter-Glo luminescence, 24 h; inhibition, % at 20 µM; hit rate 83% among 4,400; AID 463218;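 active means inhibition above about 39% in either of two replicate wells at 20 µM, limit read from the data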;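 further: temperature-sensitive tim23-1 mutant grown at 25 °C; 0% = DMSO wells with yeast and 100% = medium wells without yeast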
* marks the source's active call; other numbers are inactive results; · = no result shown.

SMILES	NALP1 inh	NLRP3 yeast inh	tim23-1 inh	tim10-1 inh	TIM10 inh	tim23-1 conf
Cc1ccc(-c2ccc(/C=C3\C(=O)ON=C3c3ccccc3)o2)c([N+](=O)[O-])c1	12	15	70*	7	33	67*
Cc1nc(-c2ccc(NC(=O)c3ccccc3)cc2)cs1	5	39	54*	-2	22	53*
CN(C)Cc1c(C(=O)N/N=C/CCc2ccccc2)nnn1-c1nonc1N	25	13	7	8	-8	·
N=c1c2c(-c3ccccc3)c(-c3ccccc3)n(Cc3ccco3)c2ncn1Cc1ccco1	15	-17	66*	32	26	44*
COc1ccc(S(=O)(=O)N(C)C)cc1NC(=O)CSc1nnc(-c2cccnc2)o1	-3	0	-10	2	-2	·
Cc1cc(C(=O)COC(=O)c2ccc([N+](=O)[O-])o2)c(C)n1CC1CCCO1 (stereo unspecified)	-3	13	54*	25	31	55*
CC1(NC(=O)N2CCCCC2)CCS(=O)(=O)C1 (stereo unspecified)	0	8	1	10	9	·
Cc1ccc(/C(N)=N/OC(=O)c2cccc(Cn3cc(C(F)(F)F)ccc3=O)c2)cc1	-8	31	59*	39	23	60*
CNC(=S)N/N=C/c1ccc(-c2ccc(C(=O)O)cc2)o1	-6	2	50*	31	28	44*
COc1cccc(NC(=O)CCS(=O)(=O)c2ccc(Br)cc2)c1	21	9	15	10	-1	·
NS(=O)(=O)c1ccc(N2N=C(c3ccccc3)CC2c2cccc(Br)c2)cc1 (stereo unspecified)	·	·	52*	35	13	33
O=C(Nc1cccc(NC(=O)c2cccs2)c1)c1ccc(Br)o1	27	21	61*	16	3	72*
COc1cc(OC)cc(-c2sc3ccc(OC)cc3c2-c2ccc(OCCN3CCCCC3)cc2)c1	·	·	52*	14	6	26
S=c1[nH]nc(C2CCCCC2)n1/N=C/c1ccncc1	-10	14	-3	12	-11	·
Cc1cccc(/C=N/NC(=O)c2ccccc2OCc2cccc(Br)c2)n1	-4	11	51*	25	0	55*
COc1ccccc1OC[C@H](O)CO	16	5	8	-2	7	·
CCOc1ccc(NS(=O)(=O)c2ccc(-c3cnc(C4CC4)o3)cc2)cc1	20	28	51*	29	-10	44*
O=C(CN1C(=O)S/C(=C/c2ccncc2)C1=O)Nc1ccccc1	9	18	53*	31	34	51*
O=C(COc1ccc2cc(-c3ccccc3)c(=O)oc2c1)NCC1CCC(C(=O)O)CC1 (stereo unspecified)	7	11	-14	-15	-7	·
Cc1cc(NCCCn2ccnc2)n2nc(-c3ccc(Cl)cc3)cc2n1	3	12	24	23	13	·
Clc1ccc(-c2cn3cccnc3n2)cc1	-8	50	53*	6	1	35
Cc1nc(C)c(NC(=O)OC(C)C)cc1NC(=O)OC(C)C	12	0	11	13	3	·
CCC(=O)NC(c1cc(Cl)c2cccnc2c1O)C(C)C (stereo unspecified)	·	18	52*	38	-17	53*
O=C(OCc1ccc(Br)cc1)c1ccncc1	9	15	1	23	6	·
COc1ccc(-c2nc(-c3cccc(C)c3)nc(N3CCN(C)CC3)c2C#N)cc1	16	24	59*	30	36	44*
SMILES	NALP1 inh	NLRP3 yeast inh	tim23-1 inh	tim10-1 inh	TIM10 inh	tim23-1 conf
CCOc1ccc(NC(=S)N2CCC(c3ccc(C)cc3)C2)cc1 (stereo unspecified)	6	30	64*	31	34	41*
COc1ccc(C)cc1NC(=O)c1nn(-c2ccccc2)cc1OC	22	33	55*	0	-6	68*
OCC(O)CN1CCCC1 (stereo unspecified)	24	18	2	-6	0	·
S=C(Nc1ccc2nsnc2c1)N1CCCCCC1	-4	3	55*	26	19	40*
O=C(Nc1ccccc1Cl)c1cccc(NC(=O)c2cccs2)c1	-16	30	59*	17	14	63*
COc1ccc(/C=N/NC(=O)NC23CC4CC(CC(C4)C2)C3)c(OC)c1	-10	-3	55*	37	13	45*
Cc1cnc(C(=O)OCC(=O)Nc2ccccc2-c2ccccc2)cn1	·	1	1	33	7	·
c1ccc(CN2CCC(N3CCN(Cc4ccc5c(c4)OCO5)CC3)CC2)cc1	·	7	-23	-16	-2	·
Cc1cccc(CSc2nc3c(cc2C#N)CCC3)c1	24	-5	-6	20	-12	·
CCC(C)n1cnc2c(c1=O)c1nc3ccccc3nc1n2Cc1ccc(OC)cc1 (stereo unspecified)	18	20	53*	37	35	52*
Cc1ccc(CNS(=O)(=O)c2cc3c4c(c2)C(C)C(=O)N4CCC3)cc1 (stereo unspecified)	13	-4	0	13	2	·
Cc1ccc(OCc2cc(C(=O)NC3CCCCC3)no2)cn1	14	45	51*	36	22	57*
CCN(CCCNC(=O)CCc1nc(-c2ccc(C)cc2)no1)c1cccc(C)c1	-10	21	52*	31	29	43*
O=C(N/N=C/c1coc2ccccc2c1=O)c1ccc(Cl)cc1	18	6	54*	25	21	43*
Cc1nn(-c2ccccc2)c2c1C(c1cccs1)C(C#N)=C(N)O2 (stereo unspecified)	6	9	61*	24	32	60*
COc1ccccc1NC(=O)CCN1C(=O)c2ccccc2C1=O	13	16	11	1	9	·
CC(C)n1cc(NC(=O)c2cc(-c3ccccc3)on2)cn1	10	19	55*	21	26	54*
CC(C)[C@H](NC(=O)c1ccccc1Cl)C(=O)Nc1nc(-c2ccccn2)cs1	-34	-11	35	19	17	·
COCCCNC(=O)COc1cc2c(c3oc(=O)c(C)c(C)c13)CCC(C)(C)O2	13	15	0	4	0	·
CC(C)Cc1nnc(NC(=O)CCC(=O)N2CCN(c3ccc(Cl)cc3)CC2)s1	7	-5	7	29	5	·
O=C(OCC(=O)c1ccc[nH]1)c1cncc(Br)c1	·	7	-4	-9	-10	·
O=C(N/N=C/c1cccc(OCc2ccccc2)c1)c1cccs1	11	5	55*	-7	-7	42*
Cn1cncc1C#Cc1c(C=O)n(C)c2ccccc12	·	25	67*	37	39	62*
Cc1ccc(-c2nnn(C/C(N)=N/O)n2)cc1	-25	10	15	1	25	·
CN(Cc1ccccc1)S(=O)(=O)c1ccc(NC(=O)c2ccccc2C(=O)O)cc1	·	-1	2	4	-21	·
Cc1cc(C)n(-c2nc3ccccc3c(=O)n2OCc2ccc(Cl)cc2)n1	6	11	52*	29	15	51*
